Hits are enriched below; roughly 3.5% of the tested compounds scored in any of these assays.
mHTT CaM bind – inhibitors of human mutant huntingtin-calmodulin interaction; 190,000 compounds, 3.6% hits; inhibition, % at 15 µM; AID 1671202; P42858; AlphaScreen His-mHTT/GST-CaM binding, luminescence;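 further: 0% = both proteins with DMSO and 100% = one protein alone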
Target sequence (P42858 whole entry, looked up, stated change not applied): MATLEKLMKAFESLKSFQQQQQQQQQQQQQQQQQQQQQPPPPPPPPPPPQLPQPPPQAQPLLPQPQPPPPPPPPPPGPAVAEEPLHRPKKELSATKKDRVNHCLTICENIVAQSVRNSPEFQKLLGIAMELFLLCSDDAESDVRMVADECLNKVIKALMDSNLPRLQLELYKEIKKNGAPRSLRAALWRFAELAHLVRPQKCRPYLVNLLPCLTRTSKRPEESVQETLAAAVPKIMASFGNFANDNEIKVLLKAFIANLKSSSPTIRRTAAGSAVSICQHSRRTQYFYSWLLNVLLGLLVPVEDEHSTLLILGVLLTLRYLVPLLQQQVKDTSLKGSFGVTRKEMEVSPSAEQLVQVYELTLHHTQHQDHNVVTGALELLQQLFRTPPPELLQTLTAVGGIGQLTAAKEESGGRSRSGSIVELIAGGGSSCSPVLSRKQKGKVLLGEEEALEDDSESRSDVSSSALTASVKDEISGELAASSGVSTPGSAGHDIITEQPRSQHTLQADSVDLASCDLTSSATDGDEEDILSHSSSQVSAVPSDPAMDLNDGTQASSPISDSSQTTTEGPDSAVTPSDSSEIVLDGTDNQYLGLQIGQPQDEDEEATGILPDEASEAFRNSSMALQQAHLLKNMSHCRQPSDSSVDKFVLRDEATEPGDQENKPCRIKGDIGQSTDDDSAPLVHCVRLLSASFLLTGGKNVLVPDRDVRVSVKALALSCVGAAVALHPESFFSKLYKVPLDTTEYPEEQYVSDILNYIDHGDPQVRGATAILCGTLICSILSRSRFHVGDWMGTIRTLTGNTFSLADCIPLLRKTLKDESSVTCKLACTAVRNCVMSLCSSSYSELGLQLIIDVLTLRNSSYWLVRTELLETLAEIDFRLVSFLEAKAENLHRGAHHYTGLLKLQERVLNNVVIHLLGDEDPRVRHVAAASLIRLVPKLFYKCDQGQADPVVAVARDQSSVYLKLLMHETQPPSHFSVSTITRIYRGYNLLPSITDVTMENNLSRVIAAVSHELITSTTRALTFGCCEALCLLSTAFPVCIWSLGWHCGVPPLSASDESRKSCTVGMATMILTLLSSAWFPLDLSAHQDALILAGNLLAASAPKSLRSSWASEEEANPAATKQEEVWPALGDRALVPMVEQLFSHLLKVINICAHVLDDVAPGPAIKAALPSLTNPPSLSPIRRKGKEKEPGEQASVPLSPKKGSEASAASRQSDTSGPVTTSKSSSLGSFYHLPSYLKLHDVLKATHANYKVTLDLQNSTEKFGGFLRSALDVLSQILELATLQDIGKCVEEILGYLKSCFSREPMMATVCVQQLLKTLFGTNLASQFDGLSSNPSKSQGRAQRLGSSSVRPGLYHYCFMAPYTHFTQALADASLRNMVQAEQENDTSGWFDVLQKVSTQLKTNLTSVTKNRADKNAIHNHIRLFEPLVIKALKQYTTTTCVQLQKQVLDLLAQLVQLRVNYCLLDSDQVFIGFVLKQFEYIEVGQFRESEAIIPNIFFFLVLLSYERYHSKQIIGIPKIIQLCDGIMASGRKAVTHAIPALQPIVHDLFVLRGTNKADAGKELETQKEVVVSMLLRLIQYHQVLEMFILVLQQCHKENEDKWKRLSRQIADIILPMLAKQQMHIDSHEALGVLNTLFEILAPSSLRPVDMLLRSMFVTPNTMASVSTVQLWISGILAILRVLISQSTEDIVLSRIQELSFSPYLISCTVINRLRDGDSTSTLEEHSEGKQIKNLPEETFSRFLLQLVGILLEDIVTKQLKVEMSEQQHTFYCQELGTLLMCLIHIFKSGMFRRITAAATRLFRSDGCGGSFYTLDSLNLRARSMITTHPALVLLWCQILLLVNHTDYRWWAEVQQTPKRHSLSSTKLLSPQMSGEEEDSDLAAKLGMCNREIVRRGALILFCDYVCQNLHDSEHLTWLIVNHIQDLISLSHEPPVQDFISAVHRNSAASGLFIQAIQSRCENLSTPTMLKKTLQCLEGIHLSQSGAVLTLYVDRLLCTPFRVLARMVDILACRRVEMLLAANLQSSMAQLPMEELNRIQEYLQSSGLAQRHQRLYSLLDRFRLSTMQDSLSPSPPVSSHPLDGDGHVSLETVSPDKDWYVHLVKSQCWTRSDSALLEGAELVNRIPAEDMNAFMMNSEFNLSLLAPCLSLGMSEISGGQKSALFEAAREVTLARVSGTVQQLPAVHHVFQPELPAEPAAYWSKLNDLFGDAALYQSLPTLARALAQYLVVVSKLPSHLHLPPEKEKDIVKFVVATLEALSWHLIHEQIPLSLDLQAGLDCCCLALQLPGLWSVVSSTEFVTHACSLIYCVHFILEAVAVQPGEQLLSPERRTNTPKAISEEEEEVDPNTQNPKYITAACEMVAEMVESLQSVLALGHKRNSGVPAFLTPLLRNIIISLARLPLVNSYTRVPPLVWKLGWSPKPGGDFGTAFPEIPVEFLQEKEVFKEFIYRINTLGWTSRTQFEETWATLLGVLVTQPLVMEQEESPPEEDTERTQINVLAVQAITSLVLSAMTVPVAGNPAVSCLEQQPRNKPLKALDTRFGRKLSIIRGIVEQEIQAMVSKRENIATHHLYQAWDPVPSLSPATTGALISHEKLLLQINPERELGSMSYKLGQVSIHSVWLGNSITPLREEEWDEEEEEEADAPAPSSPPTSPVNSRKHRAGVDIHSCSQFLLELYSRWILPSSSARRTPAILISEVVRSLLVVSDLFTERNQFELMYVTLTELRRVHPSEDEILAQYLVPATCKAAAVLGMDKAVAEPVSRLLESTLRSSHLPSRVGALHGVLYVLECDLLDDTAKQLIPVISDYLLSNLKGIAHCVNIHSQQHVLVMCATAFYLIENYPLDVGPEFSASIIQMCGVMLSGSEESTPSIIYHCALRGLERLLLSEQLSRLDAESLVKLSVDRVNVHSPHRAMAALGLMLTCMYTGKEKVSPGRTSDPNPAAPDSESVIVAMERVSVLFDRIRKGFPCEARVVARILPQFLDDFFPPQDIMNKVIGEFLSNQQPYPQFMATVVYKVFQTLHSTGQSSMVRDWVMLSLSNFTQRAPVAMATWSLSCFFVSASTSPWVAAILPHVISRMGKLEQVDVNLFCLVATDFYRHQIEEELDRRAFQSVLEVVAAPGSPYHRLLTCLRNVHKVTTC
Pf apPOL inh – Pf-apPOL DNA polymerase inhibition; Recombinant Pf-apPOL, molecular beacon fluorescence, 1.5 h; 210,000 compounds, 0.25% hits; inhibition, % at 10 µM
* = called active by the depositor; nt = no result given; + = active, no number. No stated cut-off is given here; in the data, active means inhibition above about 50%; inactive means the rest.

SMILES	mHTT CaM bind	Pf apPOL inh
O=c1cc(CN2CCC(Cc3ccccc3)CC2)c2cc3c(cc2o1)OCO3	-29.2	-2.4
Cc1ccc(OCC(=O)N(c2ccc(C)cc2)C2C=CS(=O)(=O)C2)cc1 (configuration not stated)	8.0	-1.4
Cc1ccc(-c2ccc(N3CCN(S(C)(=O)=O)CC3)nn2)cc1C	-7.7	-6.2
COc1ccc(C(=O)Nc2cc(OC)cc3cccnc23)cc1	-9.3	3.7
N#C/C(=C\c1ccc(O)cc1)c1nc(-c2ccc3c(c2)OCO3)cs1	23.5	0.6
O=C(NCCC1CCCCN1S(=O)(=O)c1cccs1)c1ccsc1 (configuration not stated)	-3.7	-7.4
N=c1n(CCOc2ccccc2)c2ccccc2n1Cc1ccccc1F	12.4	-5.8
CCC(=O)NC(c1cccs1)c1cc([N+](=O)[O-])c2cccnc2c1O (configuration not stated)	100.0*	-4.6
O=C(NCc1cccnc1)C1c2ccccc2C(=O)N1Cc1ccc(F)cc1Cl (configuration not stated)	4.0	-3.9
O=C(Nc1nc2c(s1)CCc1ccccc1-2)c1c(F)cccc1F	-7.1	0.2
CN(C)c1ccc(/C=C/C=N/NC2=NS(=O)(=O)c3ccccc32)cc1	+	nt
CCCCOc1ccc(C2=N/C(=C\c3ccccc3)C(=O)O2)cc1	-4.0	-1.9
CCCn1cnnc1C1CCCCN1C(=O)CCc1ccccc1 (configuration not stated)	1.3	-4.5
CC1=NN(c2ccccc2)C(=O)/C1=C/N(S)C(C)(C)C	3.3	nt
COc1ccccc1C1CCN(C(=O)CSCc2cccc3ccccc23)CC1	nt	-5.6
CCCn1ncc(N2CCC(C(=O)Nc3cc(C)ccc3OC)CC2)cc1=O	77.3*	-1.6
COc1cc(OC)cc(C2=NC3(CCCCC3)N(C(=O)c3ccc(OC)c(OC)c3)C2=S)c1	76.0*	-0.1
Cc1cc(OCC(=O)Nc2c(C)cccc2C)nc(N2CCCC(C)C2)n1 (configuration not stated)	-4.9	-0.8
C=CCNC(=O)N1CCC(c2nc(C)ccc2C(=O)N2CCCC2)CC1	0.3	-2.5
COc1ccccc1CNS(=O)(=O)c1ccc2[nH]c3c(c2c1)CCCC3	64.0*	-1.4
OC(CNC1CCCC1)Cn1c2ccccc2c2ccccc21 (configuration not stated)	6.4	-2.1
COc1ccccc1/C=C/C1=NC(=C/c2ccc(SC)cc2)/C(=O)O1	1.0	3.5
CCOc1cc(C=O)c(Br)cc1OCc1ccccc1	-5.0	5.6
CC(NC(=O)C1CCN(c2cnn(Cc3ccccc3)c(=O)c2)CC1)c1ccc(F)cc1 (configuration not stated)	12.8	-2.6
CCn1c(N2CCCC(C(=O)Nc3ccc(C)cc3)C2)cc(=O)n(C)c1=O (configuration not stated)	25.6	-6.7
SMILES	mHTT CaM bind	Pf apPOL inh
CCCCC(=O)NC(c1cccs1)c1cc([N+](=O)[O-])c2cccnc2c1O (configuration not stated)	96.0*	8.6
O=C(Cc1cccs1)Nc1cccc(C(=O)c2ccccc2)c1	-4.2	-9.0
CCOc1ccccc1NC(=O)C1c2cc(OC)c(OC)cc2C(=O)N2CCc3ccccc3C12 (configuration not stated)	54.0*	-3.3
CC(C)N(CC#CCNC(=O)c1cccc(N(C)C)c1)C(C)C	-3.6	-0.8
CC(=O)NCc1csc(C2CCN(C(=O)c3ccc(F)c(F)c3)CC2)n1	-1.2	-1.2
Cc1cc(-c2nnc(NC(=O)c3ccc4c(c3)OCCO4)o2)c(C)o1	1.9	-6.3
COc1ccc(C(=O)N2CC(=O)Nc3ccc(Cl)cc3C2c2ccc(F)cc2)cc1OC (configuration not stated)	71.0*	-9.6
COC(=O)C(N)c1cccc2ccccc12 (configuration not stated)	0.6	-0.9
N#C/C(=C\c1ccc(O)c(O)c1)c1nc(-c2ccc3c(c2)OCO3)cs1	97.5*	6.4
CC(=O)C1=C(C)NC(SCC(=O)c2ccc([N+](=O)[O-])cc2)=C(C#N)C1c1ccco1 (configuration not stated)	68.6*	37.7
COc1ccc(NC(=O)CN2C(=O)C(c3ccccc3)=NC23CCCCCC3)cc1	9.0	-11.4
O=C(NCc1cccnc1-c1ccccc1)c1ccc2c(c1)OCO2	0.3	-10.1
O=C(Nc1nc(-c2ccc(Br)cc2)cs1)c1ncn[nH]1	99.5*	-6.2
COc1ccc(C2CC(c3ccc(Cl)cc3)Nc3nc(N)nn32)cc1OC (configuration not stated)	6.9	-9.0
O=C(CCc1conc1-c1ccc(F)cc1)N1CCN(c2ccc(Cl)cc2)CC1	-1.0	-8.2
COc1cc(OC)c(OC)cc1/C=C1/CCC/C(=C\c2cc(OC)c(OC)cc2OC)C1=O	64.0*	-0.6
O=C1c2ccccc2-c2c1cccc2C(=O)N1CCN(c2ccc(Cl)cc2)CC1	100.0*	6.7
COc1ccc(C2Oc3c(OC)cccc3C3CC(c4ccc(C)o4)=NN32)cc1 (configuration not stated)	83.0*	-11.3
O=C1N=c2ccccc2=C1c1sc(Nc2cccc(O)c2)nc1O	60.6*	-1.0
Cc1ccc(-c2nc(C(=O)Nc3ccc(F)cc3)cs2)n1C	58.1*	1.6
COc1ccc(-n2nc3c(c2NC(=O)c2ccc(C(C)(C)C)cc2)CSC3)cc1	100.0*	3.4
CCS(=O)(=O)N1CCN(Cc2nc(-c3cccs3)cs2)CC1	-7.6	-13.5
CC(C)c1ccc(NC(=O)CN2C(=O)C(c3ccc(F)cc3)=NC23CCCC3)cc1	-8.6	-6.6
COc1cc2c(cc1OC)C(COc1ccccc1OC)N(C(=O)c1ccccc1OC)CC2 (configuration not stated)	37.0	-6.3
N#C/C(=C\C=C\c1ccco1)c1nc2ccccc2s1	76.3*	-10.5
SMILES	mHTT CaM bind	Pf apPOL inh
O=C(Oc1ccc2c(c1)OC(=Cc1cccnc1)C2=O)c1ccc(Br)cc1	75.9*	1.5
Cc1ccc(C(c2ccc(C)o2)c2cc3c(cc2[N+](=O)[O-])OCO3)o1	72.0*	7.0
COc1ccc(S(=O)(=O)N2CC=C(c3cn(C)c4ncccc34)CC2)cc1Cl	6.9	-2.0
CCN1CCN(C(=O)c2ccc(-c3nc(-c4ccccc4)no3)cc2)CC1	8.0	-6.3
ClC(Cl)(Cl)c1nc(C(Cl)(Cl)Cl)nc(C(Cl)(Cl)Cl)n1	22.0	-3.9
O=C(CN1CCC(c2nc(-c3ccc(F)cc3)no2)CC1)Nc1ccc(F)cc1Cl	3.3	0.8
CC12C=CC(=O)C=C1CCC1[C@@H]2C(O)CC2(C)[C@@H](C(=O)CO)CC[C@@H]12 (some centres not stated)	-4.2	nt
O=C(CCSCc1ccccc1F)N1CCN(c2ccccc2F)CC1	-2.0	34.5
O=C(c1cccnc1)N1CCC2(C1)NCc1ccccc1NC2=NCc1ccccc1 (configuration not stated)	21.2	-13.9
CCCCC(=O)N1CC(c2nc(-c3ccc(F)cc3)no2)C2(CCOCC2)C1 (configuration not stated)	-3.6	-3.6
C=CCN1C(=O)C(=O)c2cc(Br)ccc21	9.0	3.4

Assay outcomes deposited in PubChem BioAssay by University of Kansas High Throughput Screening Laboratory.
